Screening results: PubChem, National Center for Advancing Translational Sciences (NCATS)
nsP2pro inh = Primary qHTS for inhibitors of NSP2Pro chikungunya virus (CHIKV). Potency, µM (titrated, usually from 24.9 µM), usual class: inhibitors. AID 1964107, 2024. FRET peptide cleavage, nsP2pro, fluorescence 1 h. Polyprotein P1234 (Chikungunya virus (strain S27-African prototype)), Q8JUX6. actives 1.1% (n = 31,000); further: nearly all actives have a fitted effect of over 60% in size
Target sequence (Q8JUX6 whole entry, looked up): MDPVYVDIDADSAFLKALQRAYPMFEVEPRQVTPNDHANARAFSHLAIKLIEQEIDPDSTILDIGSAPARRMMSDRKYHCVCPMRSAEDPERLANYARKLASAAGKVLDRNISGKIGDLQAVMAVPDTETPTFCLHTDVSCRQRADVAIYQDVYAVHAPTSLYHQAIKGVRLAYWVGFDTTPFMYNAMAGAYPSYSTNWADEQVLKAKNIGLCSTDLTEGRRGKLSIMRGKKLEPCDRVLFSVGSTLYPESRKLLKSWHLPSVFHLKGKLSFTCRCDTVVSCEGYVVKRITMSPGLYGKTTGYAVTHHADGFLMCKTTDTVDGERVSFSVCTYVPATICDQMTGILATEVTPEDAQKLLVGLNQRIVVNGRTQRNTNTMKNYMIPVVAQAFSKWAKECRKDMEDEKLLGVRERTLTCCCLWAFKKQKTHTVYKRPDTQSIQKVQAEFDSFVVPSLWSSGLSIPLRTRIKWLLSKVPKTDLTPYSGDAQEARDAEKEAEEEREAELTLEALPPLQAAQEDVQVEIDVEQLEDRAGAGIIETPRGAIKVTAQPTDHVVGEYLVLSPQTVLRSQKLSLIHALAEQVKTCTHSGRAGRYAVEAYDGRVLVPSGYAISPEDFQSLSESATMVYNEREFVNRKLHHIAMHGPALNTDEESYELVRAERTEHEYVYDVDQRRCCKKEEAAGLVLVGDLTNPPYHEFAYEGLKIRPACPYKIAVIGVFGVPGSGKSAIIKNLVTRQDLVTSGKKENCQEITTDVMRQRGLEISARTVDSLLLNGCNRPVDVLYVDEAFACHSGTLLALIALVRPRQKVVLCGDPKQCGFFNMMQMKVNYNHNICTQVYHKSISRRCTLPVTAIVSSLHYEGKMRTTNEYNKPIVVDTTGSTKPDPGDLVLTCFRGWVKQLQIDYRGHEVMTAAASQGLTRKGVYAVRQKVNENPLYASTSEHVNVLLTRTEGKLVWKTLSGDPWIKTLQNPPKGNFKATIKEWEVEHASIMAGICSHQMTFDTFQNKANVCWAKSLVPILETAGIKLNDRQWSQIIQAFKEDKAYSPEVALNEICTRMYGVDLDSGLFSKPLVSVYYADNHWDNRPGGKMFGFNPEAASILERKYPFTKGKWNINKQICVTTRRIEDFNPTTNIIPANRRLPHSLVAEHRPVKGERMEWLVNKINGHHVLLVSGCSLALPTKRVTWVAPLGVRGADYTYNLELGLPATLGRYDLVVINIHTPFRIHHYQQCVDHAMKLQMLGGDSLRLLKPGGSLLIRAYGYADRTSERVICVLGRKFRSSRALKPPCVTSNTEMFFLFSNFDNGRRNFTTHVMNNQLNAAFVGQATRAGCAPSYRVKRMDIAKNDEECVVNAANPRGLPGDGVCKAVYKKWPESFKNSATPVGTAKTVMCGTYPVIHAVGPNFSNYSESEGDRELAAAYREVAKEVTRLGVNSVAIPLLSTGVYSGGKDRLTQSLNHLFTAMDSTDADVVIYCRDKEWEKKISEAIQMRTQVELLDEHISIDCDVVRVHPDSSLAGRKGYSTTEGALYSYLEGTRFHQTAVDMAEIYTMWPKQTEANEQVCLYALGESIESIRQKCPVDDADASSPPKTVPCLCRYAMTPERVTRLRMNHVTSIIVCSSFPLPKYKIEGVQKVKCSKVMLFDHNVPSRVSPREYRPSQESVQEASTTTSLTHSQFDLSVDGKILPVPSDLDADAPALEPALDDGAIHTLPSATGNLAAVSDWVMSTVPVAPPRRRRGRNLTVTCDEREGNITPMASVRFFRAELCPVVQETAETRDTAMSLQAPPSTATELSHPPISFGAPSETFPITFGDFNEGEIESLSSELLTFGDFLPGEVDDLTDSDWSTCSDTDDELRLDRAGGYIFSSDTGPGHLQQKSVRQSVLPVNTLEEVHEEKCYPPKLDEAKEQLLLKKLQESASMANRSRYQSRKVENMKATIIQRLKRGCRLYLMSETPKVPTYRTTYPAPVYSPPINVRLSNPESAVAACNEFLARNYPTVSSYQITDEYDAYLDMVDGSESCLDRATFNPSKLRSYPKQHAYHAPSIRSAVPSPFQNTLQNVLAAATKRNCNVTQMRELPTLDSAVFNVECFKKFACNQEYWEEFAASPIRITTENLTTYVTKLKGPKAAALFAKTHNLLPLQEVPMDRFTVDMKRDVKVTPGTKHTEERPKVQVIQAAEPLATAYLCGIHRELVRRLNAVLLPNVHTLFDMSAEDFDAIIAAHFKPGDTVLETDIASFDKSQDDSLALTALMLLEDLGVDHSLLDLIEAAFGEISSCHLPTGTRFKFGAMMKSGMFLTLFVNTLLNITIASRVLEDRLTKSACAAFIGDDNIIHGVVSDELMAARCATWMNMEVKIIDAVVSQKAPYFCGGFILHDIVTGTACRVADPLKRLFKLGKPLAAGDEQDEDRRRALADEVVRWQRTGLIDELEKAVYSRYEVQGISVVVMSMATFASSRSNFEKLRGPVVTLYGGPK
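FRET cleavage of 2.5 uM peptide 2 by 150 nM CHIKV protease domain at pH 8.0 (Tris, Tween 20). Compounds at 7 concentrations (up to 25 uM) preincubated 15 min. Fluorescence read after 1 h at room temperature.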
nsP2 cell sec = Secondary cell base assay for inhibitors of NSP2Pro Chikungunya virus (CHIKV); shares compounds with nsP2pro inh; cell-based CHIKV nsP2 protease reporter assay; Potency, µM (doses to about 51.1 µM), actives largely listed as inhibitors; actives 10% (n = 450); AID 1964100, 2024; further: nearly all actives have a fitted effect of over 70% in size
NSP2 full ctr = Selectivity profile for inhibitors of NSP2Pro chikungunya virus (CHIKV): Full length NSP2 enzyme counterscreen (CHIKV-NSP2) | shares compounds with nsP2pro inh | Full-length CHIKV NSP2 protease enzymatic counterscreen | Potency, µM (titrated, usually from 50.7 µM), hits mostly inhibitors | actives 39% (n = 410); further: nearly all actives have a fitted effect of over 65% in size
Furin counterscr = Selectivity profile for inhibitors of NSP2Pro chikungunya virus (CHIKV): Human furin counterscreen. Recombinant human furin enzymatic counterscreen, fluorogenic substrate. shares compounds with nsP2pro inh. Potency, µM (highest dose often 50.6 µM), most hits filed as inhibitors. actives 6% (n = 410)
NS23 peptide cs = Selectivity profile for inhibitors of NSP2Pro chikungunya virus (CHIKV): Endogenous NS2/3 peptide Counterscreen | shares compounds with nsP2pro inh | Purified CHIKV nsP2 protease, endogenous NS2/3 peptide cleavage | Potency, µM (top dose mostly 51 µM), most hits filed as inhibitors | actives 34% (n = 410) | AID 1964103, 2024; further: nearly all actives have a fitted effect of over 55% in size
Papain counter = Selectivity profile for inhibitors of NSP2Pro chikungunya virus (CHIKV): Papain Counterscreen; purified papain protease activity, enzymatic inhibition; actives 5% (n = 410); shares compounds with nsP2pro inh; AID 1964104, 2024; Potency, µM (top dose mostly 51 µM), actives largely listed as inhibitors
nsP2pro confirm = Confirmatory qHTS for inhibitors of NSP2Pro chikungunya virus (CHIKV); Potency, µM (highest dose often 25.5 µM), actives largely listed as inhibitors; CHIKV nsP2 protease enzymatic activity, qHTS; shares compounds with nsP2pro inh; actives 43% (n = 410); further: nearly all actives have a fitted effect of over 75% in size
HCV NS3 counter = Selectivity profile for inhibitors of NSP2Pro chikungunya virus (CHIKV): NS34A-HCV Counterscreen; shares compounds with nsP2pro inh; Potency, µM (top dose mostly 50.9 µM), most hits filed as inhibitors; actives 20% (n = 410); HCV NS3/4A protease biochemical counterscreen; further: nearly all actives have a fitted effect of over 55% in size
Hits are given with their value; . = inactive; ? = inconclusive; / = no result shown; ! = not active in a repeat; [ ] = another dose, or the depositor's remark. Many of the other results were omitted from the sample, so hits are more common in it than they were. The call rests on the fitted dose curve.

SMILES	nsP2pro inh	others
Cc1ccc(-n2nc(C)c([C@@H]3C=C[C@@H](NC(=O)NC(C)C)C3)c2C)cc1Cl	.
COc1cc2c(c(OC)c1OC)-c1c(cc3c(c1OC)OCO3)C[C@@H](C)[C@@H](C)C2	.
CCOC(=O)C1(Cc2ccccc2)CCNCC1	.
O=C[C@H](O)[C@@H](O)[C@H](O)CO	.
O=c1oc2c3c(ccc2c2ccccc12)OCN(Cc1ccc(Cl)cc1)C3	?	nsP2 cell sec=.;NSP2 full ctr=?;Furin counterscr=?;NS23 peptide cs=?;Papain counter=.;nsP2pro confirm=4.5µM;HCV NS3 counter=.
Cn1nnnc1SCC1=C(C(=O)O)N2C(=O)[C@H](NC(=O)C(O)c3ccccc3)C2SC1 (stereo partly drawn)	.
CCCCOc1ccc(C(=O)CCN2CCCCC2)cc1	2.21µM	nsP2 cell sec=?;NSP2 full ctr=10.3µM;Furin counterscr=?;NS23 peptide cs=13µM;Papain counter=?;nsP2pro confirm=8.96µM;HCV NS3 counter=.
Oc1cccc(O)c1O	8.8µM	nsP2 cell sec=.;NSP2 full ctr=15µM;Furin counterscr=.;NS23 peptide cs=8.2µM;Papain counter=.;nsP2pro confirm=1.8µM;HCV NS3 counter=3.3µM
COc1ccc(CN(Cc2ccco2)C(=O)COc2ccccc2Cl)cc1	.
OC[C@H]1O[C@@H](OC[C@H]2O[C@@H](O[C@@H]3[C@@H](O)[C@H](O)O[C@H](CO)[C@H]3O)[C@H](O)[C@@H](O[C@@H]3O[C@H](CO)[C@@H](O)[C@H](O)[C@H]3O)[C@@H]2O)[C@H](O)[C@@H](O)[C@@H]1O	.
Cc1ccc(S(=O)(=O)Nc2cc(SCC(=O)O)c(O)c3ccccc23)cc1[N+](=O)[O-]	/	nsP2 cell sec=?;NSP2 full ctr=4.1µM;Furin counterscr=.;NS23 peptide cs=2.6µM;Papain counter=18µM;nsP2pro confirm=0.9µM;HCV NS3 counter=.
O=C1CCCC2=C1C(c1[nH]ncc1Br)N=C(Nc1nc3ccccc3o1)N2 (stereo not drawn)	.
COc1ccc(-c2ccc3nc(-c4ccc(C)c(F)c4)oc3c2)c(OC)c1OC	.
COc1cccc(NC(=S)N2CCN(c3cc(C(F)(F)F)cc(C(F)(F)F)c3)CC2)n1	.
O=C(Nc1cccc(C(F)(F)F)c1)c1cnn(-c2cccc(F)c2)c1C1CCNCC1	8.9µM	nsP2 cell sec=.;NSP2 full ctr=12µM;Furin counterscr=.;NS23 peptide cs=?;Papain counter=.;nsP2pro confirm=?;HCV NS3 counter=7.3µM
O=C(CCN1CCN(C(=O)OCc2cc(Cl)cc(Cl)c2)CC1)c1ccc2[nH]c(=O)oc2c1	0.99µM!	nsP2 cell sec=.;NSP2 full ctr=16µM;Furin counterscr=.;NS23 peptide cs=?;Papain counter=.;nsP2pro confirm=6.3µM;HCV NS3 counter=.
O=C(Nc1ccc(Cl)c(Cl)c1)Nc1cccc(-c2ccncc2)n1	.
CC(C)=CCC[C@](C)(O)[C@H]1CC[C@]2(C)[C@@H]1[C@H](O)C[C@@H]1[C@@]3(C)CC[C@H](O)C(C)(C)[C@@H]3CC[C@]12C	.
O=C1Nc2ccccc2/C1=C\c1ccc(C(=O)O)cc1	.
O=C(O)C1=C(CSc2nnnn2CS(=O)(=O)O)CS[C@@H]2[C@@H](NC(=O)[C@H](O)c3ccccc3)C(=O)N12	.
COc1cc2c(cc1OC)-c1cc3ccc(OC)c(OC)c3c[n+]1CC2	/	nsP2 cell sec=.;NSP2 full ctr=?;Furin counterscr=.;NS23 peptide cs=?;Papain counter=?;nsP2pro confirm=?;HCV NS3 counter=.
CC(=O)OC1CC(O)C2(C)C(CC(OC(C)=O)C3(C)C2CCC2(C)C(c4ccoc4)C(=O)C4OC423)C1(C)C (stereo not drawn)	?	nsP2 cell sec=.;NSP2 full ctr=.;Furin counterscr=.;NS23 peptide cs=.;Papain counter=.;nsP2pro confirm=.;HCV NS3 counter=.
CCCOc1ccc(C(=O)N(Cc2ccc(Cl)cc2)Cc2ccco2)cc1	.
O=C(O)C1CCC(C(=O)Nc2ccc([S+](=O)([O-])Nc3nccs3)cc2)CC1 (stereo not drawn)	.
CCOC(=O)c1c(NC(=O)CCCOc2ccc(C(C)(C)C)cc2)sc2c1CCCC2	.
SMILES	nsP2pro inh	others
Cc1cc(=O)n(CC(=O)N2CCCC(C)(c3ccccc3)C2)nc1C (stereo not drawn)	.
CN1C[C@H](C(=O)N[C@]2(C)O[C@@]3(O)[C@@H]4CCCN4C(=O)[C@H](Cc4ccccc4)N3C2=O)C=C2c3cccc4[nH]cc(c34)C[C@H]21	?	nsP2 cell sec=.;NSP2 full ctr=?;Furin counterscr=.;NS23 peptide cs=13µM;Papain counter=.;nsP2pro confirm=?;HCV NS3 counter=.
COC(=O)c1c(NC(=O)CCCOc2ccc(C)cc2)sc2c1CCCC2	.
O=[N+]([O-])C(Br)(CO)CO	2.5µM	nsP2 cell sec=.;NSP2 full ctr=9.2µM;Furin counterscr=.;NS23 peptide cs=9.2µM;Papain counter=.;nsP2pro confirm=1.6µM;HCV NS3 counter=?
c1cncc(-c2ccc3ncnc(NCc4cccs4)c3c2)c1	.
O[C@@H]1CO[C@H]2[C@@H]1OC[C@@H]2n1nnnc1Sc1ncccn1	.
Cc1cc(C)nc(NC(=S)N2CCN(c3nccc(C(F)(F)F)n3)CC2)c1	.
CCOC(=O)c1cnn(-c2ccc(NC(=O)C(Cl)=C(Cl)Cl)cc2)c1C(F)(F)F	.
CCCc1ccc(-c2csc(NC(=O)c3ccncc3NS(=O)(=O)c3ccc(C)cc3)n2)cc1	.
NC(CO)C(=O)NNCc1ccc(O)c(O)c1O (stereo not drawn)	1.8µM	nsP2 cell sec=.;NSP2 full ctr=6.5µM;Furin counterscr=.;NS23 peptide cs=4.1µM;Papain counter=.;nsP2pro confirm=1.3µM;HCV NS3 counter=?
CCC(C)C(=O)N1CCC2(CCc3nn(Cc4ccccc4)c(=O)n3CC2)CC1 (stereo not drawn)	.
CC(NC(=O)CNC(=O)c1cccc(-c2ccc(C(F)(F)F)cc2)c1)c1ccc(F)cc1 (stereo not drawn)	.
Cc1cc(C)nc(NC(=S)N2CCN(c3cc(Cl)cc(Cl)c3)CC2)c1	.
CCCS(=O)(=O)Nc1ccc(=O)n2c1[C@@H]1C[C@@H](CN(C(=O)c3ccc(F)cc3)C1)C2	.
CC(C)c1c2cc(-c3ccnc(NC4CCC(NC5CCOCC5)CC4)n3)ccc2nn1C (stereo not drawn)	.
Cc1nn(-c2ccc(C(C)C)cc2)c(C)c1[C@@H]1C=C[C@@H](NC(=O)NC(C)C)C1	.
CCOC(=O)c1c(NC(=O)c2nc(S(C)(=O)=O)ncc2Cl)sc(C(C)=O)c1C	?	nsP2 cell sec=3.7µM;NSP2 full ctr=?;Furin counterscr=.;NS23 peptide cs=4.6µM;Papain counter=.;nsP2pro confirm=.;HCV NS3 counter=?
COc1cccc(S(=O)(=O)Nc2cnccc2C(=O)Nc2nc(-c3ccccc3)cs2)c1	.
Cn1nc(C(=O)N2CCCC(CN3CCOCC3)CC2)c2ccccc21 (stereo not drawn)	.
Cc1c(C(=O)NCc2cccc(F)c2)oc2c1-c1[nH]ncc1CC2	.
O=[N+]([O-])c1ccc(S(=O)(=O)c2ccc(Cl)cc2)nc1	0.32µM	nsP2 cell sec=2.1µM;NSP2 full ctr=0.73µM;Furin counterscr=16µM;NS23 peptide cs=1.8µM;Papain counter=.;nsP2pro confirm=0.45µM;HCV NS3 counter=5.2µM
CN(CCc1cnc[nH]1)c1ncnc2ccc(-c3ccc4c(c3)OCO4)cc12	.
Cn1cc(OCC(O)CNC(C)(C)C)c2ccccc2c1=O (stereo not drawn)	.
O=c1[nH]c(-c2ccc(F)cc2)nc2c1CCN(S(=O)(=O)c1cccs1)C2	.
CC[C@H]1OC(=O)C[C@@H](OC(C)=O)[C@H](C)[C@@H](O[C@@H]2O[C@H](C)[C@@H](O[C@H]3C[C@@](C)(O)[C@@H](OC(=O)CC(C)C)[C@H](C)O3)[C@H](N(C)C)[C@H]2O)[C@@H](CC=O)C[C@@H](C)C(=O)/C=C/C(C)=C/[C@@H]1CO[C@@H]1O[C@H](C)[C@@H](O)[C@@H](OC)[C@H]1OC	.
CC[C@@]1(O)C[C@H](O[C@H]2C[C@H](N(C)C)[C@H](O[C@H]3C[C@H](O)[C@H](O[C@H]4CCC(=O)[C@H](C)O4)[C@H](C)O3)[C@H](C)O2)c2c(cc3c(c2O)C(=O)c2c(O)cccc2C3=O)[C@@H]1C(=O)OC	?	nsP2 cell sec=.;NSP2 full ctr=?;Furin counterscr=.;NS23 peptide cs=?;Papain counter=.;nsP2pro confirm=?;HCV NS3 counter=.
